The source made the active and inactive calls.
Assays:
[1] = system: Plasmodium falciparum Sir2 (PF13_0152, Sir2A); experiment: pfSir2 binders on small-molecule microarrays, primary screen, biochemical, small-molecule microarray, 635 nm fluorescence (AID 1098); details: small-molecule microarray binding, fluorescence 635 nm; higher = more signal;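 also: score merges spot fluorescence intensity with its signal-to-noise ratio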
[2] = small-molecule microarray binders of probe aDKK1, primary screen, biochemical, biotinylated probe, 635/667 nm fluorescence (AID 1099); details: higher = more signal;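 also: score merges 667nm spot fluorescence with signal to noise across triplicate slides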
[3] = small-molecule microarray binders of probe aCHRDL2, primary screen, biochemical, biotinylated probe, 635/667 nm fluorescence (AID 1100); details: higher = more signal
[4] = splicing luciferase reporter signal modulators, primary screen, spliceosome inhibition project, cell-based, HEK293, splice +/- reporter (AID 1101); details: luminescence, 24 h, higher = more signal, called active from +8 up or from −8 down;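 also: HEK293 cells carrying a splicing-competent luciferase reporter gene; test concentration not given here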
[5] = molecular target: Fibroblast growth factor 10 (Homo sapiens) (UniProt O15520); experiment: FGF10 binders on small-molecule microarrays, primary screen, biochemical, small-molecule microarray, 635 nm fluorescence (AID 1102); details: FGF10 binding, fluorescence 635 nm, higher = more signal
Chain of Fibroblast growth factor 10 (Homo sapiens) (O15520 whole entry, looked up): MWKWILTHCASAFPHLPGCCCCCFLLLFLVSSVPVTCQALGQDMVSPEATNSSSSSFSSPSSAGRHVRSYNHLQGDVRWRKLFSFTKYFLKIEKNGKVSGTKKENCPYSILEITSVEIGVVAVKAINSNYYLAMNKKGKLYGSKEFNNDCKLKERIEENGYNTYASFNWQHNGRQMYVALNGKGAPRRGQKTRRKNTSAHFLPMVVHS

[6] = system: glycogen synthase kinase-3 (GSK3A per assay name; protocol says GSK3B); experiment: GSK3 binders on small-molecule microarrays, primary screen, biochemical, small-molecule microarray, 635 nm fluorescence, GSK3A (AID 1103); details: small-molecule microarray binding, fluorescence 635 nm; higher = more signal; also: the record names both GSK3A and GSK3B
[7] = molecular target: Epidermal growth factor receptor (Homo sapiens) (UniProt P00533); experiment: EGFR binders on small-molecule microarrays, primary screen, biochemical, small-molecule microarray, 635 nm fluorescence (AID 1104); details: EGFR binding, higher = more signal;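 also: score merges 667 nm emission intensity with spot signal to noise over triplicate slides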
Chain of Epidermal growth factor receptor (Homo sapiens) (P00533 whole entry, looked up): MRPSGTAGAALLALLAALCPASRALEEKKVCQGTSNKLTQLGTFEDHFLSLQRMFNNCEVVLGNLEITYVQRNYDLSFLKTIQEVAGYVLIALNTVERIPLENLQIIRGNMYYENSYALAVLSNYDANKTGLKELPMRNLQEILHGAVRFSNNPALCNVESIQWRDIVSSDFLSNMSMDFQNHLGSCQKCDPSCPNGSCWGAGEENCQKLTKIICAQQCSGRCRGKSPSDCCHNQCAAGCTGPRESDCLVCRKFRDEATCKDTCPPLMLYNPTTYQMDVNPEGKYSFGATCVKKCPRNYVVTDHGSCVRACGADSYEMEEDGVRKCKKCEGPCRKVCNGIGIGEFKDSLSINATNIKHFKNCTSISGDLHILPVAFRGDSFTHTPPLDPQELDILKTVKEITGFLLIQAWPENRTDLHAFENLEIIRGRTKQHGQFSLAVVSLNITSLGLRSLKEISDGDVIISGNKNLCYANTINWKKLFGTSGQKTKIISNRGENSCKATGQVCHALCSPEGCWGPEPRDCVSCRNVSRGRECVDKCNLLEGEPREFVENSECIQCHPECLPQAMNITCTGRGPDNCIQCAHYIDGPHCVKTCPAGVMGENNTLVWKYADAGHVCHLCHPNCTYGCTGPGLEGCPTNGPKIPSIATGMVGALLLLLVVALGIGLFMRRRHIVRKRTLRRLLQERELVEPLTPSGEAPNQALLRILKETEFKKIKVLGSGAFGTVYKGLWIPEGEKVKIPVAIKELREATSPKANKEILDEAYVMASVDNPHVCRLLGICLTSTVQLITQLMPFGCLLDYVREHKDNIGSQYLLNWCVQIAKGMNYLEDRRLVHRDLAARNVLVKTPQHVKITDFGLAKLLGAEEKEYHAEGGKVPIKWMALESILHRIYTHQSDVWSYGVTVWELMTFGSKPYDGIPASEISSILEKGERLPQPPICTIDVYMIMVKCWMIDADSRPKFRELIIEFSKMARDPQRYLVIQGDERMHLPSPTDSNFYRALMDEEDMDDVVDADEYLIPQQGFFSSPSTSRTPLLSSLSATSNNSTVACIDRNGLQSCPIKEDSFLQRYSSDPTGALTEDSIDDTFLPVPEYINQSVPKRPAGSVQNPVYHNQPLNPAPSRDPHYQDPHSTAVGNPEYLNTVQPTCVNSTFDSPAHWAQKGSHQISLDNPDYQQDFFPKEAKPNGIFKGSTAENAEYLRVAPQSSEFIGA

[8] = molecular target: Follistatin-related protein 3 (Homo sapiens) (UniProt O95633); experiment: FSTL3 binders on small-molecule microarrays, primary screen, biochemical, small-molecule microarray, 635 nm fluorescence (AID 1105); details: FSTL3 binding, higher = more signal;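 also: score merges emission near 667 nm and signal to noise per printed spot across three slides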
Chain of Follistatin-related protein 3 (Homo sapiens) (O95633 whole entry, looked up): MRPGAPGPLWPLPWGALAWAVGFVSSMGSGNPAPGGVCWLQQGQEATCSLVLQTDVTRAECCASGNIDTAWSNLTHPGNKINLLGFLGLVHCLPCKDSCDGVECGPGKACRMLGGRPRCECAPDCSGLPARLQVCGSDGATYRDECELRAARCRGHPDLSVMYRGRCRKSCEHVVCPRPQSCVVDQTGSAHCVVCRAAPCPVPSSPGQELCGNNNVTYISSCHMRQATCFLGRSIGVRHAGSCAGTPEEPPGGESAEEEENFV

[9] = molecular target: Dickkopf-related protein 1 (Homo sapiens) (UniProt O94907); experiment: DKK1 binders on small-molecule microarrays, primary screen, biochemical, small-molecule microarray, 635 nm fluorescence scan (AID 1106); details: DKK1 binding, higher = more signal;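 also: score merges emission near 667 nm with signal to noise over three replicate slides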
Chain of Dickkopf-related protein 1 (Homo sapiens) (O94907 whole entry, looked up): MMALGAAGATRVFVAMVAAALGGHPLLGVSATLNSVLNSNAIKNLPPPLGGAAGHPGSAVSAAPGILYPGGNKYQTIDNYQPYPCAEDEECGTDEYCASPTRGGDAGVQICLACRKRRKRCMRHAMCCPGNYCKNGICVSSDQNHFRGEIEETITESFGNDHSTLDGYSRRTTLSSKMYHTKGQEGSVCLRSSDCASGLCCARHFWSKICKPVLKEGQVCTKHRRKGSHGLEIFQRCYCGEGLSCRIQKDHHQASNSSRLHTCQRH

[10] = system: Inhibin beta A chain (activin A); experiment: INHBA (activin A) binders on microarrays, primary screen, biochemical, small-molecule microarray, 635 nm fluorescence scan (AID 1107); details: small-molecule microarray binding, higher = more signal;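 also: mouse activin A protein probed at 4.33 µg/mL on printed slides; score merges bound-protein fluorescence near 667 nm with spot signal-to-noise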
[11] = system: Human papillomavirus type 1a protein E7 (residues 44-93); experiment: HPV1a E7 fragment binders on microarrays, primary screen, biochemical, small-molecule microarray, residues 44-93, 635 nm fluorescence (AID 1108); details: small-molecule microarray binding, fluorescence 635 nm; higher = more signal;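 also: E7 fragment applied at 1 µg/mL in TBST for 1 h at 4 C; score combines spot fluorescence with its signal to noise ratio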
[12] = modulators of HCV replicon luciferase signal, primary screen, HCV replication inhibitor project, Huh7 cells, luciferase reporter (AID 1109); details: 48 h, higher = more signal;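 also: huh7 hepatoma cells harbouring a luciferase neomycin HCV replicon reporter; luciferase luminescence as measure of HCV replicon replication; test concentration not given here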
[13] = molecular target: Left-right determination factor 2 (Homo sapiens) (UniProt O00292); experiment: LEFTY2 binders on small-molecule microarrays, primary screen, biochemical, small-molecule microarray, 635 nm fluorescence scan (AID 1110); details: LEFTY2 binding, higher = more signal
Chain of Left-right determination factor 2 (Homo sapiens) (O00292 whole entry, looked up): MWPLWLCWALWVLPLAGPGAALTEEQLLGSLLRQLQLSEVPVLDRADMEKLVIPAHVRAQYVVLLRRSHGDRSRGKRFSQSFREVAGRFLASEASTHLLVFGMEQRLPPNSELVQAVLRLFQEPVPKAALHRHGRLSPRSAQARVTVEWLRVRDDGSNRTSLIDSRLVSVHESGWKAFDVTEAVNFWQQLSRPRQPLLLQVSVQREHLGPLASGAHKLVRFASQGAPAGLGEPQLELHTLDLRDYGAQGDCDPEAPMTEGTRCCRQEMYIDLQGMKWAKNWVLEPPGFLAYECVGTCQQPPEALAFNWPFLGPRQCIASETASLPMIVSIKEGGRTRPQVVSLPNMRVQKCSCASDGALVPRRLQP

[14] = molecular target: Calmodulin-1 (Homo sapiens) (UniProt P0DP23); experiment: CALM1 binders on microarrays, EGTA buffer, profiling panel, biochemical, small-molecule microarray, Cy5-labelled CALM1 (AID 1111); details: Cy5-CALM1 binding fluorescence, higher = more signal;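 also: labelled calmodulin applied in Tris saline Tween buffer holding calcium plus EGTA and DTT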
[15] = molecular target: Calmodulin-1 (Homo sapiens) (UniProt P0DP23); experiment: calcium-bound CALM1 binders on microarrays, profiling panel, artefact control for SMM control-protein annotation, biochemical, small-molecule microarray, Cy5-labelled CALM1, plus calcium (AID 1112); details: Cy5-CALM1 binding fluorescence, higher = more signal;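 also: score merges spot fluorescence with signal to noise from triplicate slides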
[16] = small-molecule microarray binders of probe aWnt5a, primary screen, biochemical, biotinylated probe, 635/667 nm fluorescence (AID 1113); details: higher = more signal;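 also: score merges 667 nm fluorescence intensity with signal-to-noise per printed feature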
[17] = small-molecule microarray binders of probe aShh, primary screen, biochemical, biotinylated probe, 635/667 nm fluorescence (AID 1114); details: higher = more signal;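 also: probe is biotin-labelled aShh protein from a stem cell growth factor screen; measures binding of labelled protein to compounds printed on the slide; score merges feature fluorescence at 667 nm with signal-to-noise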
[18] = small-molecule microarray binders of probe aNog, primary screen, biochemical, biotinylated probe, 635/667 nm fluorescence (AID 1115); details: higher = more signal;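 also: probe is biotinylated aNog protein used at 0.15 µg/mL for 1 h at 4 C; z-score combines 667 nm fluorescence of each spot with its signal to noise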
[19] = molecular target: Torsin-1A-interacting protein 1 (Homo sapiens) (UniProt Q5JTV8); experiment: LAP1 binders from COS7 cell lysate, primary screen, small-molecule microarray, 635/667 nm fluorescence (AID 1116); details: COS7-hLAP1 lysate binding, 635 nm fluorescence, higher = more signal
Chain of Torsin-1A-interacting protein 1 (Homo sapiens) (Q5JTV8 whole entry, looked up): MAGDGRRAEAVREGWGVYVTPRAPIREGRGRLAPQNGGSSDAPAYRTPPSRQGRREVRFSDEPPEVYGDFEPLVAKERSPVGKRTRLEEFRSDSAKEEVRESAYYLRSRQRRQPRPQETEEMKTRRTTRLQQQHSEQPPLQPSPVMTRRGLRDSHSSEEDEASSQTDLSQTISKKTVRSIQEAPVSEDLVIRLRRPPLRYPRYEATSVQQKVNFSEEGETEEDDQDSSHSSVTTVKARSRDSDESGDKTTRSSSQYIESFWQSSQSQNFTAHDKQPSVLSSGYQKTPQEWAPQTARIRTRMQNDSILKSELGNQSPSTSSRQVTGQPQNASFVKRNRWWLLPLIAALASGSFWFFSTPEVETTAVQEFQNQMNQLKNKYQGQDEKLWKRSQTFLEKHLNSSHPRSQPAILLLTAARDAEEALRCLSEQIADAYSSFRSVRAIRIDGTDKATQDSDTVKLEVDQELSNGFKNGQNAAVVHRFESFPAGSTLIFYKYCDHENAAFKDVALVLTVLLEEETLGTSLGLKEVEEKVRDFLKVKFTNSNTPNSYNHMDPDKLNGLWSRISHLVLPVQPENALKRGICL

[20] = molecular target: Alpha-bungarotoxin (Bungarus multicinctus) (UniProt P60615); experiment: alpha-bungarotoxin binders on microarray, profiling panel, artefact control for SMM control protein annotation, biochemical, small-molecule microarray, Alexa647 label, 635/667 nm fluorescence (AID 1117); details: alpha-BTX-A647 binding fluorescence, higher = more signal
Chain of Alpha-bungarotoxin (Bungarus multicinctus) (P60615 whole entry, looked up): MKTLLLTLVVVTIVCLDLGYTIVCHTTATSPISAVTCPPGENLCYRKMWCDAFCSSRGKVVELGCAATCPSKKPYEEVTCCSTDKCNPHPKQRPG

Row | SMILES | composite z-score [1] | composite z-score [2] | composite z-score [3] | z-score [4] | composite z-score [5] | composite z-score [6] | composite z-score [7] | composite z-score [8] | composite z-score [9] | composite z-score [10] | composite z-score [11] | z-score [12] | composite z-score [13] | composite z-score [14] | composite z-score [15] | composite z-score [16] | composite z-score [17] | composite z-score [18] | composite z-score [19] | composite z-score [20]
1 | COc1ccc(CCNC(=O)[C@@H]2c3ccccc3C(=O)N(C(C)C)[C@H]2c2ccc(CO)cc2)cc1 | 0.37 | 0.316 | 0.684 | 0.109 (inactive) | -1.05 | -0.848 | -0.736 | -0.715 | -0.995 | -0.158 | -0.943 | -1.41 | -1.81 | -0.446 | 0.465 | -0.172 | -0.209 | -0.0621 | 0.434 | 2.66
2 | C=C[C@@H](CO)NS(=O)(=O)c1ccc(Br)cc1 | -1.62 | -0.267 | -0.0866 | -0.774 (inactive) | -0.398 | -0.986 | -0.288 | -0.459 | -0.0213 | 0.733 | -1.71 | 0.0931 | -0.671 | -1.05 | -0.453 | -0.208 | -0.153 | -0.158 | 0.127 | -0.796
3 | CC(C)(C)OC(=O)N1[C@@H](C=C(Br)Br)COC1(C)C | 0.395 | -0.16 | -0.282 | 0.104 (inactive) | 0.382 | 0.901 | 0.614 | 0.164 | 0.393 | 0.29 | 0.943 | -0.213 | 0.514 | -0.177 | -0.41 | -0.0944 | -0.167 | 0.0051 | 1.29 | 0.398
4 | COc1ccc([Si](C)(C)[C@H]2[C@H](CC(=O)N(CCO)Cc3ccccc3)O[C@@]3(C(=O)N(Cc4cccc(N5CCCCC5=O)c4)c4ccccc43)[C@@H]2C)cc1 | 0.535 | -0.147 | -0.13 | -2.32 (inactive) | 0.114 | -0.0519 | -0.0805 | 0.436 | 0.327 | 0.167 | 0.558 | -4.06 | 0.384 | -0.0075 | 0.117 | -0.147 | 0.235 | -0.0863 | -0.0746 | 0.595
5 | O=C1NC(=O)C2C1C=CC(C(O)C1CCCCC1)N2Nc1ccccn1 (stereo not given) | 0.488 | 0.174 | 0.279 | 1.31 (inactive) | 0.355 | -0.133 | 0.391 | 0.402 | 0.254 | 1.26 | 0.657 | -0.442 | 0.372 | 0.5 | 0.469 | -0.0478 | 0.321 | 0.69 | -0.26 | 0.353
6 | COC(=O)[C@H](Cc1ccccc1)N1CC(C)(OC)O[C@@H](Cc2ccccc2)[C@H]1/C=C/C1CC1 (stereo not given in full) | 0.292 | -0.158 | 0.0982 | -0.579 (inactive) | -0.105 | 0.178 | -0.359 | -0.151 | -0.268 | 0.609 | 0.208 | -1.84 | -0.17 | -0.0441 | -0.233 | -0.0239 | -0.198 | 0.0299 | 0.726 | 0.2
7 | O=C1C[C@@](C(=O)NCC(F)(F)F)(c2ccc([N+](=O)[O-])cc2)[C@@H](c2ccc(CO)cc2I)N1CC12CC3CC(CC(C3)C1)C2 | 1.5 | -0.113 | 0.0558 | -1.85 (inactive) | 0.343 | 0.785 | 0.237 | 0.406 | -0.0464 | 0.227 | 1.31 | -3.3 | 0.0604 | 0.595 | 0.149 | -0.0843 | -0.314 | -0.229 | 0.349 | 1.23
8 | C=C(COC)C(=O)CC[C@H](OC(C)=O)c1ccccc1OCCO | 0.858 | -0.348 | 0.151 | -0.0648 (inactive) | 1.5 | -0.41 | -0.567 | -0.262 | 0.0024 | 1.13 | 0.0337 | -1.94 | -0.0181 | -0.714 | -1.1 | -0.15 | -0.223 | -0.397 | 1.59 | -0.15
9 | C=CC[C@H](O)c1ccc(O)c(F)c1 | 0.399 | -0.727 | 0.328 | -0.339 (inactive) | -0.809 | -1.13 | -1.23 | -0.418 | -1.97 | -2.89 | -2.12 | -1.74 | -1.13 | -0.829 | -0.589 | -0.229 | -0.138 | -0.537 | -0.992 | -0.328
10 | CS(=O)(=O)CCOC(=O)C1=CC(CCCO)=CC(C2CC2)N(Cc2sc3ccccc3c2Cl)C=C1C(=O)OCCS(C)(=O)=O (stereo not given) | 1.38 | 0.33 | 0.669 | 0.385 (inactive) | 0.705 | 0.838 | -0.0062 | 0.856 | 0.018 | 1.36 | 0.632 | -2.01 | 0.191 | 1.18 | 0.811 | 0.0324 | 0.214 | 0.614 | -0.643 | 0.904
11 | C=C(C(=O)CC[C@@H](OC(=O)c1ccccc1-c1ccccc1C(=O)O)c1cccc(OCCO)c1)C(C)C | 0.679 | -0.318 | -0.393 | 0.436 (inactive) | 1.56 | 0.133 | -0.143 | 0.441 | 0.907 | 1.06 | -0.635 | -3.06 | 0.706 | -0.367 | -0.692 | -0.129 | -0.0396 | -0.248 | 3.26 | -0.11

Source: PubChem BioAssay
